Laboratory results: PubChem BioAssay (EPA / NIEHS)
Where “and” joins values, the source holds several entries; their conditions need not be identical. Equal entries are not always repeated. Results filed as inconclusive are left out. Some structures have more than one record in an assay (separate samples or runs), and their calls can disagree. Calls of active or inactive are those of the source. How the source made its calls, unless noted: active means hit-call score of the fitted dose curve at least 0.9, where 1 is the maximum; inactive means score below 0.9.

Tests used:
[1] = molecular target: Paired box protein Pax-6 (Homo sapiens) (UniProt P26367); experiment: ATG_Pax6_CIS: Attagene CIS-FACTORIAL HepG2 Assay for human Paired Box 6 (PAX6) (AID 2282956); details: HepG2 CIS-FACTORIAL PAX6 reporter transcription, RNA readout; actives raise or lower the signal
Paired box protein Pax-6 (Homo sapiens), sequence (P26367 whole entry, looked up): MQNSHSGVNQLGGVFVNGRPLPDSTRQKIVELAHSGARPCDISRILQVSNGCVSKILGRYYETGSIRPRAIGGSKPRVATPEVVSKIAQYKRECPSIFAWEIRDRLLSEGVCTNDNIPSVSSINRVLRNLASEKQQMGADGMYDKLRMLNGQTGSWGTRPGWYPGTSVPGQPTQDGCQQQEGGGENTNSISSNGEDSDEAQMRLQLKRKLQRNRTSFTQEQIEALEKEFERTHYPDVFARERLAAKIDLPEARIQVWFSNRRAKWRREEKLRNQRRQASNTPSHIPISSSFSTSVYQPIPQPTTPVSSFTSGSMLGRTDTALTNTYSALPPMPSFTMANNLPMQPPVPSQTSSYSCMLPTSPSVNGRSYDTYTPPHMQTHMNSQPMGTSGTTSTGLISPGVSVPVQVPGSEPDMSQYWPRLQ
How it was run: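 Fluorescent RT-PCR products separated by capillary electrophoresis report PAX6-linked promoter mRNA in HepG2 cells 24 h post-dose. Curves fitted bidirectionally, DMSO as negative control.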

[2] = ATG_PXRE_CIS: Attagene CIS-FACTORIAL HepG2 Assay for human Pregnane X Receptor Element (PXRE) (AID 2282957); details: HepG2 Attagene CIS-FACTORIAL PXRE reporter, mRNA; actives raise or lower the signal
How it was run: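 Endogenous transcription factor activity in HepG2 was gauged through induction of reporter mRNA driven by a cis-regulating promoter element, sampled 24 h post-treatment. Activity was fitted in both directions against DMSO negative control.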

[3] = ATG_PPRE_CIS: Attagene CIS-FACTORIAL HepG2 Assay for human Peroxisome Proliferator-activated Response Element (PPRE) (AID 2282958); details: HepG2 PPRE cis-element reporter, Attagene transcription factor profiling; actives raise or lower the signal
How it was run: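 Read-out: fluorescent reporter mRNA fragments resolved by capillary electrophoresis after RT-PCR. HepG2 cells carried transiently transfected PPRE-driven cis reporter constructs and were dosed for 24 h; gain or loss of signal fitted relative to DMSO.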

[4] = ATG_RORE_CIS: Attagene CIS-FACTORIAL HepG2 Assay for human RAR-related Orphan Receptor Element (RORE) (AID 2282959); details: HepG2 Attagene cis-factorial RORE reporter, mRNA; actives raise or lower the signal
How it was run: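 Readout: fluorescent reporter mRNA by RT-PCR plus capillary electrophoresis, 24 h after dosing transfected HepG2 cells. Endogenous transcription factor activity on a cis promoter element is measured. Gain or loss of signal fitted against DMSO.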

[5] = ATG_Sox_CIS: Attagene CIS-FACTORIAL HepG2 Assay for human SRY-box transcription factor (SOX) (AID 2282960); details: HepG2 Attagene cis-factorial SOX reporter, mRNA; actives raise or lower the signal
How it was run: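 Read-out: fluorescent RT-PCR products of SOX1-linked reporter transcripts resolved by capillary electrophoresis, fitted bidirectionally against DMSO. Transiently transfected HepG2 cells, 24 h after chemical exposure, endogenous transcription factor activity.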

[6] = molecular target: Transcription factor Sp1 (Homo sapiens) (UniProt P08047); experiment: ATG_Sp1_CIS: Attagene CIS-FACTORIAL HepG2 Assay for human Specificity Protein 1 (Sp1) (AID 2282961); details: HepG2 Sp1 cis-reporter transcription, actives raise or lower the signal
Transcription factor Sp1 (Homo sapiens), sequence (P08047 whole entry, looked up): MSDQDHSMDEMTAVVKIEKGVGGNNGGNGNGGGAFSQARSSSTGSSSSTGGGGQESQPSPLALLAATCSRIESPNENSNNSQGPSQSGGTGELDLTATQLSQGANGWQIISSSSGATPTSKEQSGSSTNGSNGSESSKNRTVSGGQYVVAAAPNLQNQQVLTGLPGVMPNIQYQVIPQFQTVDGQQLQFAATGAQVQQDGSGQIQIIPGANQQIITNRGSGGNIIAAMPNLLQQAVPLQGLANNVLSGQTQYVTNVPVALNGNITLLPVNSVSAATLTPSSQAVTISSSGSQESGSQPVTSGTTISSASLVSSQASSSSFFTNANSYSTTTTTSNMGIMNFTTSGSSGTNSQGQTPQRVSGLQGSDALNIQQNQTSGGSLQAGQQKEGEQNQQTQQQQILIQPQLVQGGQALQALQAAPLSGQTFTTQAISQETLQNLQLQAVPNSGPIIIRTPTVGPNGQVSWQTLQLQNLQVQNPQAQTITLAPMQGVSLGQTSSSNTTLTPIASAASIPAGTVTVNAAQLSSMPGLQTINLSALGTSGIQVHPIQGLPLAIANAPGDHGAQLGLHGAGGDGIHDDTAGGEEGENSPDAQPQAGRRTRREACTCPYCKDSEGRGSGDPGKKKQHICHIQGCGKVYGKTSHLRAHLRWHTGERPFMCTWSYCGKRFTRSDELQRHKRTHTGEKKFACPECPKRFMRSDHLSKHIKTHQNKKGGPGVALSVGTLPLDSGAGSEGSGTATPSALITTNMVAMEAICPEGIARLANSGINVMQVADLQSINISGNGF
How it was run: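 Read-out: fluorescence of 6-FAM-labeled, HpaI-digested RT-PCR products separated by capillary electrophoresis. HepG2 cells carried transfected cis-element reporter units and were exposed to chemicals for 24 h; gain or loss of signal fitted relative to DMSO.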

[7] = ATG_SREBP_CIS: Attagene CIS-FACTORIAL HepG2 Assay for human Sterol Regulatory Element Binding (SREBP) (AID 2282962); details: HepG2 Attagene cis-factorial SREBP reporter, mRNA; actives raise or lower the signal
How it was run: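 Endogenous factor activity is measured in HepG2 through multiplexed reporter units under cis-element control. Following a 24 h incubation, reporter transcripts are reverse-transcribed, PCR-amplified and sized by capillary electrophoresis; activity is fitted in both directions relative to DMSO.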

[8] = molecular target: Signal transducer and activator of transcription 3 (Homo sapiens) (UniProt P40763); experiment: ATG_STAT3_CIS: Attagene CIS-FACTORIAL HepG2 Assay for human Signal Transducer and Activator of Transcription 3 (STAT3) (AID 2282963); details: HepG2, Attagene cis-factorial STAT3 reporter transcription; actives raise or lower the signal
Signal transducer and activator of transcription 3 (Homo sapiens), sequence (P40763 whole entry, looked up): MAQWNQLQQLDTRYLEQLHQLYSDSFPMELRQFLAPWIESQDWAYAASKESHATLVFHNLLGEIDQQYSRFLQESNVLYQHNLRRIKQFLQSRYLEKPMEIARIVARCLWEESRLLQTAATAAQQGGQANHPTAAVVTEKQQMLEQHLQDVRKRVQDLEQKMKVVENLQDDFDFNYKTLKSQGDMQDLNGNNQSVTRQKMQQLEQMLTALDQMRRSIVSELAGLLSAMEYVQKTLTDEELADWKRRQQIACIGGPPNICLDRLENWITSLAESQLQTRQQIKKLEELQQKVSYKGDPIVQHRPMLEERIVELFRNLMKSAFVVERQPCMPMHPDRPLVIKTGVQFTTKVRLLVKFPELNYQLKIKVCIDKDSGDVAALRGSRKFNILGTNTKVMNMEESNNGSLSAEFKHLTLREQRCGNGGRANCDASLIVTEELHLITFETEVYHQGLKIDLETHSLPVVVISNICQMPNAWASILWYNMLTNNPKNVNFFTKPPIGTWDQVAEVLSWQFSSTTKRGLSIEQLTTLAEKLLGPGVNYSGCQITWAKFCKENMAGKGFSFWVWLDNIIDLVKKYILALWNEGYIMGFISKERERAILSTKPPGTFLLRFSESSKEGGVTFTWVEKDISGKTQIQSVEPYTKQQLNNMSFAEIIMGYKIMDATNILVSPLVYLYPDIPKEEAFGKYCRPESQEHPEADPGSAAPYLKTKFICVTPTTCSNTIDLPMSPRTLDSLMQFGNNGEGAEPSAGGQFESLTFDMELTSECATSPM
How it was run: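 HepG2, MRTU-transfected, 24 h dosing. RNA → RT → PCR → FAM label → HpaI → CE. Bidirectional fit vs DMSO.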

[9] = ATG_TA_CIS: Attagene CIS-FACTORIAL HepG2 Assay for human TA Basal Promoter (AID 2282964); details: HepG2 Attagene CIS-factorial TA basal promoter reporter; actives raise or lower the signal
How it was run: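 Cis-factorial format in HepG2: reporters report endogenous factors, not chimeric Gal4 fusions. After 24 h treatment, reporter transcripts were measured by RT-PCR-capillary electrophoresis fluorescence, analysed bidirectionally versus DMSO.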

[10] = ATG_TCF_b_cat_CIS: Attagene CIS-FACTORIAL HepG2 Assay for human T-Cell-Factor with beta-catenin (TCF/b-cat) (AID 2282965); details: HepG2 TCF/beta-catenin cis-reporter transcription, actives raise or lower the signal
How it was run: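 Using capillary electrophoresis as the read-out, labelled reporter cDNA fragments from transiently transfected HepG2 were sized and quantified. Exposure lasted 24 hours; activity in either direction was referenced to DMSO.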

[11] = ATG_TAL_CIS: Attagene CIS-FACTORIAL HepG2 Assay for human TAL Basal Promoter (AID 2282966); details: HepG2 Attagene cis-factorial TAL promoter reporter; actives raise or lower the signal;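 further: background control endpoint measuring basal TAL promoter reporter mRNA not a specific factor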
How it was run: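 Endogenous transcription-factor activity is sensed in HepG2 cells through transfected cis-promoter reporter constructs. After 24 h dosing, reporter transcripts are quantified by RT-PCR and capillary electrophoresis. Gain or loss of signal is fitted relative to DMSO.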

[12] = ATG_TGFb_CIS: Attagene CIS-FACTORIAL HepG2 Assay for human Transforming Growth Factor (TGF) (AID 2282967); details: HepG2 Attagene CIS TGFb reporter, mRNA transcription; actives raise or lower the signal
How it was run: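 Multiplexed cis-reporter HepG2 system, 24 h treatment; mRNA induction read by fluorescence after RT-PCR and CE; DMSO negative control, bidirectional curve fitting.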

[13] = molecular target: Estrogen receptor (Homo sapiens) (UniProt P03372); experiment: ATG_ERa_TRANS: Attagene TRANS-FACTORIAL HepG2 Assay for human Estrogen Receptor alpha (ERa) (AID 2282970; active means hit-call score of the fitted dose curve at least 0.9, where 1 is the maximum); details: HepG2 Attagene TRANS ERa GAL4 reporter, mRNA
Estrogen receptor (Homo sapiens), sequence (P03372 whole entry, looked up, the tested form may be a part): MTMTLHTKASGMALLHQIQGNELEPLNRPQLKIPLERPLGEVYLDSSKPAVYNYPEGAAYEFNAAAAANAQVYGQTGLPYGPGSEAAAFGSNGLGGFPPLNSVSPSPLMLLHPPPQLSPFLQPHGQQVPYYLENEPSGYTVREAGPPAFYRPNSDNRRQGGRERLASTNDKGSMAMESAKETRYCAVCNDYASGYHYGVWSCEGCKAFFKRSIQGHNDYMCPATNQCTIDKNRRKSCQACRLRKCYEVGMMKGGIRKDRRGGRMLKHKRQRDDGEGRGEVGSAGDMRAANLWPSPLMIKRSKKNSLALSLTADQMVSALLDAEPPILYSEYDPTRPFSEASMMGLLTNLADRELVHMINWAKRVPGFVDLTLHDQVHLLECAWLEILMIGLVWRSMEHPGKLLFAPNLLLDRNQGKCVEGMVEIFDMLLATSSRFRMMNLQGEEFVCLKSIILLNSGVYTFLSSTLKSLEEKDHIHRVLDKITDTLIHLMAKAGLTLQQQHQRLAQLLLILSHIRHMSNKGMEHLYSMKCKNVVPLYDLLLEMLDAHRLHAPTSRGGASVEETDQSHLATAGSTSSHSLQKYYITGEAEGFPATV
How it was run: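 Transfected HepG2 cells carrying GAL4-UAS-driven reporter units were dosed for 24 hours. Total RNA was reverse-transcribed, reporter sequences PCR-amplified, FAM-labelled, HpaI-digested and resolved by capillary electrophoresis. Increases over DMSO control defined activity.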

[14] = molecular target: Steroid hormone receptor ERR1 (Homo sapiens) (UniProt P11474); experiment: ATG_ERRa_TRANS: Attagene TRANS-FACTORIAL HepG2 Assay for human Estrogen-Related Receptor alpha (ERRa) (AID 2282971; active means hit-call score of the fitted dose curve at least 0.9, where 1 is the maximum); details: HepG2 Attagene TRANS reporter, ERRa transactivation
Steroid hormone receptor ERR1 (Homo sapiens), sequence (P11474 whole entry, looked up, the tested form may be a part): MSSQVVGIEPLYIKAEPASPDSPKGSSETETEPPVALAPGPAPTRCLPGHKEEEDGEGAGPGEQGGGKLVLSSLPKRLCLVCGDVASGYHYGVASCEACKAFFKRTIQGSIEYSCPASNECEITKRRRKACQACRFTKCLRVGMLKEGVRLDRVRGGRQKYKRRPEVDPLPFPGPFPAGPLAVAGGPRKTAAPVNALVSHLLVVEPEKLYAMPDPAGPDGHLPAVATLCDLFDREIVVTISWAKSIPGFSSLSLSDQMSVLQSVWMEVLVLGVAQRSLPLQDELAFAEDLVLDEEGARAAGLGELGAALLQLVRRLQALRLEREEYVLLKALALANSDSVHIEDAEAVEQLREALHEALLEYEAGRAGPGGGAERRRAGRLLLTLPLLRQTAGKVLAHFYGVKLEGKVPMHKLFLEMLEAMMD
How it was run: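 HepG2 cells were transiently transfected with multiple GAL4-UAS reporter units, then dosed with compound for 24 h. Total RNA was reverse-transcribed, reporter cDNA PCR-amplified and fluorescently labelled, and fragments resolved by capillary electrophoresis; induction was compared with DMSO.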

[15] = molecular target: X-box-binding protein 1 (Homo sapiens) (UniProt P17861); experiment: ATG_Xbp1_CIS: Attagene CIS-FACTORIAL HepG2 Assay for human X-box Binding Protein 1 (XBP1) (AID 2282972); details: HepG2 XBP1 cis-element reporter, Attagene multiplex; actives raise or lower the signal
X-box-binding protein 1 (Homo sapiens), sequence (P17861 whole entry, looked up): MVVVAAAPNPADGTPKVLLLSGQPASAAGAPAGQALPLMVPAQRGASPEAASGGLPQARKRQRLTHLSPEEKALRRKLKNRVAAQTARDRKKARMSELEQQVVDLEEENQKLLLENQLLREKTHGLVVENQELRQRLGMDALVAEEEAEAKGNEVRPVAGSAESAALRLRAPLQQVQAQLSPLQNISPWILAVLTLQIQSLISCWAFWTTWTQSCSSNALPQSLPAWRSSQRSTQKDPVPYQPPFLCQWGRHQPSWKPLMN
How it was run: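 Multiplexed cis-reporter readout in transfected HepG2 liver cells. Exposure lasted 24 hours. Activity in either direction was fitted against DMSO as negative control and baseline.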

[16] = ATG_VDRE_CIS: Attagene CIS-FACTORIAL HepG2 Assay for human Vitamin D Receptor Element (VDRE) (AID 2282968); details: HepG2 VDRE cis-reporter transcription, actives raise or lower the signal
How it was run: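 Steps: transfect HepG2 with multiple reporter transcription units; dose chemicals 24 h; isolate RNA; RT-PCR; label with 6-FAM primer extension; HpaI digest; capillary electrophoresis. Curves fitted both directions against DMSO.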

[17] = molecular target: Nuclear receptor subfamily 1 group I member 3 (Homo sapiens) (UniProt Q14994); experiment: ATG_CAR_TRANS: Attagene TRANS-FACTORIAL HepG2 Assay for human Constitutive Androstane Receptor (CAR) (AID 2282969; active means hit-call score of the fitted dose curve at least 0.9, where 1 is the maximum;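 further: activators raise reporter mRNA above DMSO so AC50 marks induction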); details: HepG2 Attagene TRANS-FACTORIAL CAR reporter
Nuclear receptor subfamily 1 group I member 3 (Homo sapiens), sequence (Q14994 whole entry, looked up, the tested form may be a part): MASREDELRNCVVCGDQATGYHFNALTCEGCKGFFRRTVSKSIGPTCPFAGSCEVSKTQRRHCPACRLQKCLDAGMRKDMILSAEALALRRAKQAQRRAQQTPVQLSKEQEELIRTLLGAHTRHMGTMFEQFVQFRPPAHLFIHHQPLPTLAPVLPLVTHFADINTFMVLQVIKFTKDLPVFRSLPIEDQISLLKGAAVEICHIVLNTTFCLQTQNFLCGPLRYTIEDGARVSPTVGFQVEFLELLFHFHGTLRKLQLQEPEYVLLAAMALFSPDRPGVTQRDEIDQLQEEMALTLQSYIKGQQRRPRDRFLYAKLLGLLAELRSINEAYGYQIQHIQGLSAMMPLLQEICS
How it was run: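 Steps: transient transfection of HepG2 with multiple GAL4-UAS reporter units; 24 h compound incubation; RNA isolation, RT-PCR, 6-FAM primer extension, HpaI digest; capillary electrophoresis. Gain-of-signal relative to DMSO negative control.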

[18] = molecular target: Androgen receptor (Homo sapiens) (UniProt P10275); experiment: ATG_AR_TRANS: Attagene TRANS-FACTORIAL HepG2 Assay for human Androgen Receptor (AR) (AID 2282973; active means hit-call score of the fitted dose curve at least 0.9, where 1 is the maximum); details: HepG2 Attagene TRANS-FACTORIAL AR reporter transcription
Androgen receptor (Homo sapiens), sequence (P10275 whole entry, looked up, the tested form may be a part): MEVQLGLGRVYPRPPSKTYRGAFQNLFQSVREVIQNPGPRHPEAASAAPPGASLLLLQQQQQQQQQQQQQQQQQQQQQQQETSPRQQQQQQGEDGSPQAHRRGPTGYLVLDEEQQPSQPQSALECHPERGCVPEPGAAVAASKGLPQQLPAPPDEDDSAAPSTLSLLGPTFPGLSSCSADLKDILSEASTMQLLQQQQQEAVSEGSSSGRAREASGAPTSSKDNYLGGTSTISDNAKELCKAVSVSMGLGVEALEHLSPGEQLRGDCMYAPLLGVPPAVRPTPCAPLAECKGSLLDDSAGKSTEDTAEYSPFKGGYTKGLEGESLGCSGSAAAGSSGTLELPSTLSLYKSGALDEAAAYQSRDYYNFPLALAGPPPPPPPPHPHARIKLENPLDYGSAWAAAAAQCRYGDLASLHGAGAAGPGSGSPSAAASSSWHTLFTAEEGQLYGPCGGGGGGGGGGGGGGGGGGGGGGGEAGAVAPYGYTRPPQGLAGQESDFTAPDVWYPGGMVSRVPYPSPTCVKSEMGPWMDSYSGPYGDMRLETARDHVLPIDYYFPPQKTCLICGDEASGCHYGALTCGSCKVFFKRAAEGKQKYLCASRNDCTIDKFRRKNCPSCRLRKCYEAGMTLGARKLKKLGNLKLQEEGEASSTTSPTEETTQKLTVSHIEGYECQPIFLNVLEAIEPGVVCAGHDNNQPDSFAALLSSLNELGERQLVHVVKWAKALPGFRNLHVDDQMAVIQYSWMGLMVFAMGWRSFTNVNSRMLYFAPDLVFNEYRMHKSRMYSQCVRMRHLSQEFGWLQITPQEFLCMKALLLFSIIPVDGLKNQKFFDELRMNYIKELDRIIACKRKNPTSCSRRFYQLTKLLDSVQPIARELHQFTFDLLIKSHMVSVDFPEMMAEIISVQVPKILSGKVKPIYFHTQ
How it was run: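 Transfected HepG2, 24 h treatment, chimeric NR-Gal4 driving GAL4-UAS reporters. mRNA induction by RT-PCR/capillary electrophoresis fluorescence; DMSO as negative control and baseline.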

[19] = ATG_M_19_TRANS: Attagene TRANS-FACTORIAL HepG2 Assay for M19 Transcription Factor (Internal Marker) (AID 2282974; active means hit-call score of the fitted dose curve at least 0.9, where 1 is the maximum); details: HepG2 Attagene TRANS-FACTORIAL M19 internal marker reporter
How it was run: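 24 h chemical exposure of transiently transfected HepG2 (MRTU library). RNA → oligo(dT) RT → PCR → 6-FAM labelling → HpaI cut → CE fluorescence. Positive-direction fit vs DMSO baseline; background internal-marker readout.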

[20] = ATG_Hpa5_TRANS: Attagene TRANS-FACTORIAL HepG2 Assay for human GAL4-Hpa5 Hepatocyte Transcription Factor Basal Promoter (AID 2282975; active means hit-call score of the fitted dose curve at least 0.9, where 1 is the maximum;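 further: hits are increases in reporter mRNA over DMSO baseline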); details: HepG2 Attagene GAL4-Hpa5 transcription reporter
How it was run: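 Gain-of-signal versus DMSO is fitted for reporter mRNA quantified by RT-PCR and capillary electrophoresis after 24 h exposure. This endpoint is an internal background marker in transiently transfected HepG2 cells carrying GAL4-UAS reporter units.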

Measured: AC50

CC(C)OC(=O)Nc1cccc(Cl)c1
active: [2] 15.5 µM | [3] 47.1 µM
not listed: [16] | [17] | [18] | [19] | [20]
inactive: all other assays above

COc1cc(OC)nc(NC(=O)NS(=O)(=O)c2cc(NC=O)ccc2C(=O)N(C)C)n1
active: [2] 17.1 µM
not listed: [20]
inactive: all other assays above

CCCN(CCOc1c(Cl)cc(Cl)cc1Cl)C(=O)n1ccnc1
active: [2] 828 nM and 60.9 µM | [6] 4.43 µM | [7] 11.1 µM | [15] 19.5 µM
inactive: [1] | [3] | [4] | [5] | [6] | [7] | [8] | [9] | [10] | [11] | [12] | [17] | [14] | [15] | [19] | [20]

CCC(C)Nc1c([N+](=O)[O-])cc(C(C)(C)C)cc1[N+](=O)[O-] (centres undefined)
active: [2] 3.43 µM | [4] 24.1 µM | [13] 12.4 µM
not listed: [14] | [16] | [17] | [18]
inactive: all other assays above

CCCN(CCC)c1c([N+](=O)[O-])cc(C(F)(F)F)cc1[N+](=O)[O-]
active: [2] 6.82 µM | [13] 35.9 µM
not listed: [14] | [16] | [18]
inactive: all other assays above

O=C(O)C(F)(F)C(F)(F)C(F)(F)C(F)(F)C(F)(F)C(F)(F)C(F)(F)F
active: [2] 34.1 µM and 41 µM and 41.5 µM | [10] 221 µM and 231 µM
inactive: [1] | [2] | [5] | [7] | [8] | [9] | [10] | [11] | [12] | [16] | [15] | [19]

N#CN
not listed: [6] | [14] | [16] | [18] | [19] | [20]
inactive: all other assays above

CCS(=O)(=O)c1cccnc1S(=O)(=O)NC(=O)Nc1nc(OC)cc(OC)n1
inactive: [1] | [2] | [3] | [4] | [5] | [6] | [7] | [8] | [9] | [10] | [11] | [12] | [16] | [17] | [14] | [15]
active: [2] 60.5 µM

O=C(Nc1ccccc1)Nc1cnns1
active: [1] 85 µM | [2] 66.5 µM | [5] 50 µM | [6] 21.1 µM | [7] 50 µM | [15] 77.6 µM
not listed: [16] | [18] | [20]
inactive: all other assays above

OCCOc1ccccc1
not listed: [6] | [16] | [18] | [20]
inactive: all other assays above

CNC(=O)Oc1cccc(N=CN(C)C)c1
active: [3] 32.7 µM | [4] 90.4 µM | [7] 84.6 µM | [15] 90.4 µM
not listed: [14] | [16] | [18] | [19]
inactive: all other assays above

N#Cc1c(Cl)c(Cl)c(Cl)c(C#N)c1Cl
active: [2] 0.121 µM
not listed: [14] | [16] | [18]
inactive: all other assays above

CCOC1Oc2ccc(OS(C)(=O)=O)cc2C1(C)C (centres undefined)
active: [2] 5.08 µM | [3] 30.8 µM | [13] 25.4 µM
not listed: [6] | [14] | [16] | [20]
inactive: all other assays above
